Out of some 340,000 compounds screened, about 3,300 (0.97%) were called active. Another 9% or so got no clear call; they are omitted. Calls follow the shape of the dose curve; as a rule, active = well fitted inhibition curve with a large enough effect; inconclusive = small, poorly fitted or top-dose-only effect, or effect the other way; inactive = flat fitted curve, though single readings scatter. This is one part of the list.
test: qHTS Assay for Modulators of miRNAs and/or Inhibitors of miR-21; details: HeLa miR-21-FLuc reporter, luciferase luminescence, 48 h; actives lower the signal; also: nearly all actives have a fitted effect of over 55% in size
Summary of the method: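 HeLa cells endogenously expressing miR-21, stably carrying CMV-driven firefly luciferase with a downstream miR-21 binding site, 2000 cells/well. Titrations up to approximately 40 uM, 48 hours; luciferase luminescence read.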
Potency is read from the fitted curve at half-maximal effect.

Potency, active:
CN(C)c1ccc(-n2cc3c(=O)n(C)c(=O)n(C)c3c2)cc1 11.7 µM
COCc1cc(C)nc2sc(C(=O)Nc3ccc(OC)cc3)c(N)c12 16.5 µM
COCc1cc(C)nc2sc(C(=O)Nc3cccc(OC)c3)c(N)c12 2.07 µM
COCc1cc(C)nc2sc(C(=O)Nc3nccs3)c(N)c12 13.1 µM
Nc1c(-c2nc(-c3ccccc3Cl)no2)nnn1-c1ccccc1F 0.826 µM
CCc1ccccc1NC(=O)C(=O)c1cc(C)n(-c2ccccc2F)c1C 16.5 µM
CCOC(=O)c1c(C)oc2c1c1c(c3ccccc32)OCN(CCCC(=O)O)C1 10.4 µM
CCOC(=O)c1c(C)oc2c1c(CN1CCN(C(=O)OCC)CC1)c(O)c1ccccc12 14.7 µM
CCOC(=O)c1c(C)oc2c1cc(O)c1ccccc12 5.21 µM
CCOC(=O)c1c(C)oc2c1c(CN1CCN(CCO)CC1)c(O)c1ccccc12 10.4 µM
Oc1cccc(Nc2ncnc3c2oc2ccccc23)c1 5.21 µM
c1ccc(Nc2ncnc3c2oc2ccccc23)cc1 7.36 µM
COc1ccccc1Nc1ncnc2c1oc1ccccc12 14.7 µM
Oc1ccc(Nc2ncnc3c2oc2ccccc23)cc1 13.1 µM
c1ccc2c(c1)oc1c(Nc3ccc4c(c3)OCO4)ncnc12 1.65 µM
C=C1SC(=Nc2ccccc2Cl)N(C(=O)c2sc3ccccc3c2Cl)C1(C)C 13.1 µM
O=C(Nc1ccon1)c1sc2cc(F)ccc2c1Cl 1.65 µM
O=C(NC1=NCCS1)c1sc2cc(F)ccc2c1Cl 0.736 µM
CC(C)Cc1cc(C(=O)NCCc2ccccc2)no1 2.33 µM
CCCc1cc(C(=O)NCCc2ccccc2)no1 4.14 µM
CC(C)c1cc(C(=O)NCCc2ccccc2)no1 2.33 µM
Brc1ccc(C2=NC(Cc3ccccc3)CO2)cc1 (configuration not stated) 14.7 µM
OC(COc1ccc2ccccc2c1Cl)CN1CCOCC1 (configuration not stated) 10.4 µM
COc1ccc(C(=O)c2oc3ccc(OC)cc3c2N)cc1 7.36 µM
Nc1c(C(=O)c2ccccc2)oc2ccc(Br)cc12 2.61 µM
COc1ccc2oc(C(=O)c3ccccc3)c(N)c2c1 1.17 µM
COc1ccc(OCc2cccc(C(=O)N3CCCC3)c2)cc1 1.47 µM
CC1CN(C(=O)c2cccc(COc3ccc(Br)cc3)c2)CC(C)O1 (configuration not stated) 2.93 µM
Cc1cc(NC(=O)c2cccc(COc3ccc(Br)cc3)c2)no1 1.04 µM
COc1ccc(OCc2cccc(C(=O)Nc3ccc(CN4CCCCC4)cc3)c2)cc1 2.07 µM
CCOc1ccc(N=C(C)C2=C(O)c3ccccc3C2=O)cc1 1.17 µM
COc1ccccc1N1CCN(c2nc3ccccn3c(=O)c2C=O)CC1 18.5 µM
O=Cc1c(N2CCN(c3ccccc3)CC2)nc2ccccn2c1=O 16.5 µM
O=C(/C=C/c1ccc(Cl)cc1Cl)N1CCc2ccccc21 0.521 µM
Cc1ccc(/C=C/C(=O)N2CCc3ccccc32)o1 2.93 µM
O=c1c(-c2ccc(O)cc2)coc2cc(OC3OC(CO)C(O)C(O)C3O)cc(O)c12 (configuration not stated) 2.61 µM
CCN1CCN(c2cc3c(nn2)Oc2ccccc2N3C)CC1 7.36 µM
CCC(=O)Nc1ccc(N2CCC(C)CC2)cc1 18.5 µM
CC1CCN(c2ccc(NC(=O)c3ccc(Br)o3)cc2)CC1 0.656 µM
Cc1c(Cl)cccc1Nc1nc(N)nc(CSc2ncccn2)n1 16.5 µM
Cc1ccccc1Nc1nc(N)nc(CSc2ccc(F)cc2)n1 1.31 µM
Cc1ccccc1Nc1nc(N)nc(CSc2ccccc2)n1 0.656 µM
Nc1nc(CSc2ccccc2)nc(N2CCCCC2)n1 6.56 µM
CN1C(=O)/C(=C\c2cc(Br)cs2)c2ccccc21 16.5 µM
Cc1cccc(N=Nc2c(C)nn(-c3ccccc3)c2N)c1C 7.36 µM
Cc1nn(-c2ccccc2)c(N)c1N=Nc1ccc2ccccc2c1 4.65 µM
Cc1nn(-c2ccccc2)c(N)c1N=Nc1cccnc1 11.7 µM
Cc1snc2sc(C(=O)c3ccc(F)cc3)c(N)c12 5.21 µM
CC(=O)c1cccc(NC(=O)COC(=O)c2ccccc2C)c1 5.85 µM
Cc1cccc(C)c1OCC(=O)Nc1cccc(C(=O)O)c1 1.85 µM
O=C(Nc1ccccc1Cl)c1csc(-c2cccnc2)n1 13.1 µM
CC(=O)Nc1ccc(-c2csc(-c3cccnc3)n2)cc1 1.17 µM
CC(C)C(=O)Nc1ccc(C(=O)c2ccccc2)cc1 7.36 µM
CC(C)C(=O)Nc1ccc(-c2csc(-c3ccccc3)n2)cc1 2.33 µM
CC(C)C(=O)Nc1ccc(-c2nnc(-c3ccccc3)o2)cc1 0.261 µM
COC(=O)c1ccsc1NC(=O)CCc1ccccc1 7.36 µM
COc1ccc2cc(-c3csc(-c4cccnc4)n3)ccc2c1 3.29 µM
c1cncc(-c2nc(-c3ccc4c(c3)OCO4)cs2)c1 1.65 µM
COc1ccc(-c2csc(-c3cccnc3)n2)cc1C 3.69 µM
CN(C)c1ccc(N=Nc2ccc(S(N)(=O)=O)cc2)cc1 1.17 µM
CC(=O)c1ccc(N=Nc2ccc(N(C)C)cc2)cc1 0.293 µM
O=C(c1cc(-c2ccc(Br)cc2)on1)N1CCCCCC1 0.927 µM
O=C(c1cc(-c2ccc(Br)cc2)on1)N1CCOCC1 0.585 µM
COc1cccc(-c2noc(-c3ccc4c(c3)OCO4)n2)c1 0.261 µM
c1ccc(-c2noc(-c3ccc4c(c3)OCO4)n2)cc1 0.293 µM
COc1cc(/C=N/NC(=S)NC2CC3CCC2C3)ccc1O (configuration not stated) 7.36 µM
N#Cc1ccc(-c2csc(NC3=NCCCCC3)n2)cc1 6.56 µM
Cc1ccc(OCC(=O)Nc2ccc3c(c2)OCO3)c([N+](=O)[O-])n1 7.36 µM
CCC(=O)Nc1cccc(NC(=S)NC(=O)c2cc3ccccc3o2)c1 0.585 µM
COc1cc(NC(=O)c2c(OC)cccc2OC)ccc1NC(=O)c1cc2ccccc2o1 5.21 µM
N#Cc1ccc(-c2cccnc2)nc1SCC(=O)c1ccccc1 5.85 µM
N=c1oc2cc(O)ccc2cc1C(=O)Nc1nc2ccccc2s1 1.04 µM
Fc1ccc(Nc2ccc(-c3ccc(F)cc3)nn2)cc1 3.29 µM
CCCCCC(=O)Nc1ccc2ccccc2c1 4.65 µM
COc1ccc(-c2noc(CSc3ccccc3)n2)cc1OC 11.7 µM
CCOc1ccc2c(c1)C(c1ccc(C)cc1)=NNC(c1ccc(C)cc1)=N2 8.26 µM
CC(O)CNc1ncnc2cc(-c3ccc(F)cc3)sc12 (configuration not stated) 4.65 µM
Cc1c(C(=O)NC2CCOC2)oc2c(F)cccc12 (configuration not stated) 5.85 µM
C(=N\Nc1ccccn1)/c1ccc(N2CCOCC2)cc1 1.85 µM
Cc1cccc(NC(=O)c2ccc(OC3CSC3)cc2)c1 2.93 µM
O=C(O)CC/C(=N/NC(=O)c1cccs1)c1ccccc1 2.07 µM
Cn1nnc(NC(=O)c2ccc3ccccc3c2)n1 14.7 µM
O=C(Nc1ccccc1)Nc1ccc2ccccc2c1 2.93 µM
CCNC(=O)CCCOc1ccc(Cl)cc1Cl 16.5 µM
CCCCSc1ncc(C(=O)OCC)c(N)n1 1.31 µM
COc1cccc2oc3cc(C#Cc4ccccn4)ccc3c(=O)c12 2.93 µM
COc1ccc(N/C=C/C(=O)c2ccc3c(c2)OCO3)cc1OC 13.1 µM
CCc1ccc(C(=O)Nc2cc(C)ccc2F)s1 6.56 µM
CCOc1ccc(/C=C/C2=NNC(=O)CC2)cc1 5.85 µM
Nc1ccc(Nc2nc(-c3cc4ccccc4oc3=O)cs2)cc1 2.93 µM
Nn1c(SCc2ccccc2)nc2ccccc21 4.14 µM
CCc1ccccc1NC(=O)CSc1nc(C)c(C(=O)Nc2ccccc2)c(-c2ccc(Cl)cc2)c1C#N 23.3 µM
COc1cccc2oc3ccc(C#CC4(N)CCCCC4)cc3c(=O)c12 7.36 µM
Cc1nc(N)sc1-c1csc(Nc2ncccn2)n1 2.93 µM
O=c1cc(-c2ccc3c(c2)OCCO3)oc2ccc(Cl)cc12 0.185 µM
Cc1ccc2nc(-c3ccc(NC(=O)CSc4nc(N)cc(=O)[nH]4)cc3)sc2c1 8.26 µM
CCc1ccc2oc(-c3cc(N)cc(C)c3O)nc2c1 2.93 µM
N#Cc1ccccc1OCC(=O)Nc1ccc2c(c1)OCCCO2 2.61 µM
N/C(=N\O)c1ccc(N2CCN(c3ncccc3C(F)(F)F)CC2)nc1 4.65 µM
CCOC(=O)c1cnc(SCCc2ccccc2)nc1N 1.65 µM
Cc1cc(C)n2nc(SCC3COc4ccccc4O3)nc2n1 (configuration not stated) 16.5 µM
CC(C)Oc1cccc(C(=O)NC2=NCCS2)c1 3.69 µM
COc1cccc(COc2ccc3ccc(=O)oc3c2)c1 7.36 µM
COc1ccc(OCc2cc(C(=O)N3CCOCC3)no2)c(Cl)c1 2.07 µM
Cc1cccc(NC(=S)NNC(=O)c2ccc3c(c2)OCO3)c1 0.464 µM
O=C(Nc1ccccc1F)c1cc2nc(C(F)F)cc(C(F)F)n2n1 18.5 µM
Cc1nn(-c2ccc(Br)cc2)c(=O)c2ccccc12 2.93 µM

From PubChem BioAssay AID2289 (National Center for Advancing Translational Sciences (NCATS), 2010)
